Our source for the inhibition values is PubChem BioAssay AID425 (Sanford-Burnham Center for Chemical Genomics, 2006).

By inhibition is commonly meant the drop in the measured response relative to a control, in per cent.

Structures are written as SMILES. Values joined by “and” are separate entries in the source; they are usually repeats but may differ in a detail not shown here. Equal entries are not always repeated. Screen size: about 110,000 compounds; about 190 (0.17%) were called active. No stated cut-off is given here; in the data, active means inhibition above about 50%; inactive means the rest. What follows is part of a selection rich in actives, with near analogues and random picks from the rest. Potency and affinity values are given separately.

Dual specificity protein phosphatase 6 (Rattus norvegicus), sequence (Q64346 whole entry, looked up): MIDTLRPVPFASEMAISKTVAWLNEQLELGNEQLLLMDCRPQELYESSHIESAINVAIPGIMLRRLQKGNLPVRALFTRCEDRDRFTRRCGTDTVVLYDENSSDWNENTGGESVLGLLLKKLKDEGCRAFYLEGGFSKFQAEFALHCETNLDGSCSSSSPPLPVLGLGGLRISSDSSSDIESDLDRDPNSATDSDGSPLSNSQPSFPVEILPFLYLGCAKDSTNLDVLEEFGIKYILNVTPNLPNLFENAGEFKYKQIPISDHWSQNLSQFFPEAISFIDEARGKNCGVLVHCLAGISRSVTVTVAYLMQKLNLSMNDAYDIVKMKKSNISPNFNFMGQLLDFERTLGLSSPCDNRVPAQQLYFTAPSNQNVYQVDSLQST

The test has as its target Dual specificity protein phosphatase 6 (Rattus norvegicus) (UniProt Q64346). Nature of the test: MKP-3 phosphatase inhibitors, primary screen, biochemical, rat enzyme, in vitro (AID 425).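 Further: plate controls were vehicle for no effect and reference inhibitor for full effect.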 The conditions noted are these: recombinant MKP-3 phosphatase activity, fluorescence; at 20 µM; stronger effect = higher value.
Take `O=c1/c(=C/c2ccc(-c3ccccc3)o2)sc2nc3ccccc3n12`: the inhibition was -5.1% (inactive).
Take `O=[N+]([O-])c1ccc(C2Nc3c(cccc3[N+](=O)[O-])C3C=CCC32)cc1` (centres undefined): the inhibition is 5.4% (inactive).
The figure for `COC(=O)c1ccc(C(=O)OC)c(N)c1` is -12.2% (inactive); for `COc1cccc(C2=NN(C(=O)COc3ccccc3)C(O)(C(F)(F)F)C2)c1` (centres undefined) it is 1.7% (inactive); for `Cc1ccc(C)c(S(=O)(=O)/N=C2\C=CC(=O)c3ccccc32)c1` it is 63.5% (active).
In the case of `O=C(O)c1cccc2c1NC(c1ccccc1Br)C1CC=CC21` (centres undefined) it was 15.1% (inactive).
In the case of `O=C1c2ccccc2-c2onc3ccc(NCc4ccco4)c1c23` it was -14.4% (inactive); in that of `Cc1cccc(C=Nc2ccc(-c3nc4ccc(C)cc4s3)cc2)c1`, -2.3% (inactive).
`Cn1c(-c2ccccn2)nc2ccccc21`: the inhibition was 1.2% (inactive).
In the case of `Cc1ccc(C)n1-c1ccc(Cl)cc1C(=O)O` it was 104% (active); in that of `O=C1/C(=C/c2ccc(O)c(O)c2)SC(=S)N1c1ccc(O)cc1`, 8.5% (inactive).
In the case of `CCCCCC1NC(=O)NC1CCCCCC(=O)O` (centres undefined) it was -4.9% (inactive); in that of `Oc1cccc(C=Nc2ccccc2)c1O`, 120% (active).
As to `O=C1C=Cc2ccccc2/C1=N/Oc1ccc2noc3c2c1C(=O)c1ccccc1-3`, the inhibition was 65.3% (active).
In the case of `CCOc1cccc(=[O+]CC)c2c(C)oc(C)c12` it was 96.5% (active); in that of `COC(=O)c1ccc(Nc2ncnc3c2cnn3-c2cccc(C)c2)cc1`, -5% (inactive).
As for `Cc1ccc(-c2ccccc2)n1-c1ccccc1C(=O)O`, the inhibition is 5% (inactive).
The figure for `O=C(NC(Cc1ccccc1)C(=O)N1CCN(c2ccccn2)CC1)c1ccco1` (centres undefined) is -1.1% (inactive); for `Cc1ccc(/C(O)=C2\C(=O)C(=O)N(CCCC(=O)O)C2c2ccccc2)cc1` (centres undefined) it is 2.5% (inactive); for `COc1ccc(-c2cc(C(=O)N/N=C(\C)c3ccc([N+](=O)[O-])cc3)[nH]n2)cc1` it is 4% (inactive).
With `Cc1cc(O)c2c(-c3ccccc3)cc(=O)oc2c1`, the inhibition was -1.9% (inactive).
In the case of `O=C1C2=C(C(c3ccccc3)=NCCN2)C(c2ccc(O)cc2)N1c1ccccc1` (centres undefined) it was 0.2% (inactive); in that of `COc1ccc(C(=O)c2no[n+]([O-])c2C(=O)c2ccc(OC)cc2)cc1`, -8.8% (inactive).
The figure for `CCOC(=O)c1nc2ccccc2s1` is -6.5% (inactive); for `COc1ccc(S(=O)(=O)Nc2ccc(C)c(Cl)c2)cc1OC` it is 3.1% (inactive); for `O=P(c1ccccc1)(c1ccccc1)C(O)c1ccco1` (centres undefined) it is 4.6% (inactive) and -1.6% (inactive).
`O=C1C(=O)c2ccccc2C(Cl)=C1Cl`: the inhibition is 23% (inactive).
The figure for `O=C1/C(=C\c2cccs2)CC2CC1C/C(=C/c1cccs1)C2=O` is 1.2% (inactive); for `Cc1ccc(S(=O)(=O)Nc2cc(Sc3ncn[nH]3)c(O)c3ccccc23)cc1` it is 56% (active).
In the case of `O=C(NCC1CCCO1)c1ccc(Cl)cc1` (centres undefined) it was -0.2% (inactive); in that of `Clc1ccc(-c2ccc(/C=C\c3nc4ccccc4o3)o2)cc1`, 4.5% (inactive); in that of `CC(=O)Nc1ccc(C(=O)NCc2ccccn2)cc1`, 1.3% (inactive).
As to `OCCCc1nc2ccccc2n1Cc1ccc2ccccc2c1`, the inhibition is 3.2% (inactive).
The figure for `O=C1N=c2ccccc2=C1c1sc(=O)n(-c2ccc(O)cc2)c1O` is 0.6% (inactive); for `Cc1cc(Cl)ccc1OCCCC(=O)NC1CCN(C)CC1` it is -4.9% (inactive).
The figure for `CCc1ccc(C=NC23CN4CN(CN(C4)C2)C3)s1` is -1.3% (inactive) and -8.8% (inactive).
The figure for `O=C(O)CCCCCN1C(=O)/C(=C\c2ccc(-c3ccc(Cl)c(Cl)c3)o2)SC1=S` is 1.8% (inactive); for `O=C1/C(=C/c2ccccc2[N+](=O)[O-])SC(=S)N1c1cccc(Br)c1` it is 4.2% (inactive); for `Cc1nn(-c2ccccc2)c(C)c1Sc1ccc(Cl)cc1` it is 74.7% (active).
For `COc1ccc(NC(=O)Cn2nnc(C(N)=O)c2N)c(OC)c1`, the inhibition was -7.2% (inactive).
In the case of `CC(=O)/C(C1=C(C(C)(C)C)C(=O)C(=O)C(C(C)(C)C)=C1)=C(/C)O` it was 6.5% (inactive); in that of `COc1ccc2c(c1)C1C=CCC1C(C(=O)O)N2` (centres undefined), 23.5% (inactive); in that of `Cc1cc(-c2ccccc2)nc2cc(C(=O)Nc3ccc(Cl)cc3)nn12`, 3.4% (inactive).
In the case of `CCOc1ccc(C(=O)NCc2ccc3c(c2)OCO3)cc1` it was -3% (inactive).
Consider `O=C1CC(Nc2ccccc2)C(=O)N1Cc1ccccc1` (centres undefined), for which the inhibition was 1.4% (inactive).
In the case of `COc1ccc(/C=C2/SC(=O)N(CC(=O)Nc3ccc(F)c(Cl)c3)C2=O)cc1OC` it was 1.4% (inactive); in that of `O=C1NC(=O)N(c2ccccc2)C(=O)/C1=C\c1ccc(Br)o1`, 8.3% (inactive); in that of `CC(=O)CC(=O)Nc1ccc(C)c(Cl)c1`, -2.2% (inactive).
`COc1cc2c(=O)n(Cc3ccccc3)c(=O)n(CC(=O)C(C)(C)C)c2cc1OC`: the inhibition is 4% (inactive).
In the case of `COc1ccc(Cn2c3nc4ccccc4nc3c3c(=O)n(Cc4ccco4)c(C)nc32)cc1` it was 8.3% (inactive); in that of `COc1ccc(O)c(CN2CCN(Cc3ccccc3[N+](=O)[O-])CC2)c1`, -3.5% (inactive).
The figure for `O=C1NC(=S)N/C1=C/c1cc2c(cc1Cl)OCO2` is 0.8% (inactive); for `CN(C)c1ccc(/C=C/C=C/c2cc[n+](CCCS(=O)(=O)[O-])cc2)cc1` it is 5% (inactive).
The figure for `O=C(Nc1ccc(-c2nc3ccccc3[nH]2)cc1)c1ccc(Cl)cc1` is 5.4% (inactive); for `COC(=O)C1=C(C)NC(=O)NC1c1ccc(OCCO)c(OC)c1` (centres undefined) it is 4.3% (inactive); for `CNc1ccc2[nH]nc3c2c1C(=O)c1ccccc1-3` it is -22.4% (inactive).
On to `NC(=O)C1(N2CCCCC2)CCN(CC(=O)Nc2ccc(Oc3ccccc3)cc2)CC1`, for which the inhibition is -17% (inactive).
In the case of `CCOC(=O)C1(C)C=C(Nc2ccc(S(=O)(=O)Nc3nccs3)cc2)C(=O)N1c1ccccc1` (centres undefined) it was 2.7% (inactive); in that of `CCCCOC(=O)c1c(NC(=O)C2C3CCC(C3)C2C(=O)O)sc2c1CCCC2` (centres undefined), 0% (inactive); in that of `O=C1CN(S(=O)(=O)CCOc2ccccc2)CC(=O)N1CCOc1ccccc1`, 3.6% (inactive).
In the case of `O=[N+]([O-])c1ccc(OCCCCCN2CCCCC2)cc1` it was 0.4% (inactive); in that of `COc1ccc(/C=C2/C(=N)N3N=C(C(C)C)SC3=NC2=O)cc1OC`, 0% (inactive); in that of `COc1cc2cc(=O)n(Cc3ccccc3)c(C)c2cc1OC`, 70.3% (active).
In the case of `O=C1/C(=C\c2cc3c(cc2[N+](=O)[O-])OCO3)SC(=S)N1c1ccccc1` it was 5.2% (inactive); in that of `Cc1c(C(=O)O)cccc1-n1c(C)ccc1C`, 25.2% (inactive).
As to `O=C(COc1ccc(Cl)cc1)Nc1ncccn1`, the inhibition is -2.2% (inactive).
In the case of `O=C1NC(=S)S/C1=C\c1ccccc1OS(=O)(=O)c1ccc([N+](=O)[O-])cc1` it was 1.6% (inactive); in that of `O=C(NN=C1CCN(Cc2ccccc2)CC1)c1sc2ccccc2c1Cl`, 0.3% (inactive).
The figure for `O=C(Cc1ccccc1)Nc1ccccc1C(=O)N1CCN(Cc2ccccc2)CC1` is 2.5% (inactive); for `CN=CC1=C(O)c2ccccc2C1=O` it is -0.6% (inactive).
In the case of `Clc1cccc(Nc2nc3c(s2)CCCC3)c1` it was 0.9% (inactive); in that of `Cc1ccc(C=C2C(=O)NC(=S)N(c3ccccc3Cl)C2=O)o1`, 11.8% (inactive).
Take `CCOC(=O)c1ccc(NC(=O)COc2ccc(Cl)cc2C)cc1`: the inhibition is 2.5% (inactive).
In the case of `NC(=O)C1C(=O)Oc2ccccc2C1=O` (centres undefined) it was 1.6% (inactive); in that of `Cc1ccc2nc(-c3cccc(NC(=O)c4ccco4)c3)[nH]c2c1`, 0.4% (inactive); in that of `CCOc1ccc(-c2cc(OCC)c3c(C)oc(C)c3c(=[O+]CC)c2)cc1`, 3.9% (inactive).
In the case of `O=C1OCCC1Sc1nc2ccccc2[nH]1` (centres undefined) it was -11% (inactive).
In the case of `COc1cc(/C=N/NC(=O)c2cccc([N+](=O)[O-])c2)cc(I)c1O` it was -0.4% (inactive); in that of `COc1cc(/C=C2\SC(NC(C)=O)=NC2=O)cc(Br)c1OC`, 3.2% (inactive); in that of `COc1ccc(NC(=O)CN(c2ccc(C)cc2)S(=O)(=O)c2ccc(SC)cc2)cc1OC`, 0.5% (inactive).
As to `O=S(=O)(Nc1ncnc2c1oc1ccccc12)c1ccc(Cl)s1`, the inhibition was -12.5% (inactive).
The figure for `CNc1ccc2c(O)cc(S(=O)(=O)O)cc2c1` is 65.1% (active); for `Cc1cc(N)ccc1-n1c(C)ccc1C` it is -1.5% (inactive).
The figure for `COc1cc(Br)c(/C=C2/SC(=S)NC2=O)cc1OC` is -0.6% (inactive).
For the molecule `Cc1cc(NC(=O)CSc2ccc(-c3nc4cc(C)c(C)cc4[nH]3)cn2)no1`, the inhibition is 0.6% (inactive).
In the case of `Oc1c(Br)ccc(Cl)c1C=Nc1cccc2nsnc12` it was 117% (active); in that of `O=C(c1cn(-c2ccccc2)nc1-c1ccc(F)cc1)N1CCOCC1`, -13.6% (inactive); in that of `O=C(NCC1CCCO1)c1cc2nc(-c3ccco3)cc(C(F)(F)F)n2n1` (centres undefined), 0.3% (inactive).
The figure for `COC(=O)C(C(=O)OC)C1=C/C(=N/S(=O)(=O)c2ccc(C)cc2)c2ccccc2C1=O` is 1.7% (inactive).
In the case of `CCOc1ccc(N(CC(=O)NCc2ccc(Cl)cc2)S(=O)(=O)c2ccc(Br)cc2)cc1` it was 54.4% (active); in that of `CCN1CCOC(c2ccccc2)C(C(=O)OC)C1C(=O)OC` (centres undefined), 49.2% (inactive); in that of `COc1cccc(C2C(C(=O)Nc3ccccc3)=C(C)N=C3SCC(=O)N32)c1` (centres undefined), 3.3% (inactive).
`CC(C)(C)NC(=O)C(=O)N/N=C/c1ccc(Cl)cc1`: the inhibition is -3.9% (inactive).
In the case of `Oc1c(Br)cc(Br)cc1/C=N/c1ncn[nH]1` it was 5.8% (inactive).
